Biological target: PEG-3 (UniProt Q6IN02)
Experiment: Peg3 promoter luciferase inhibitors, potency, dose response, cell-based, HeLa, CREF/GAPDH counter-screen panel (AID 624167)
Details: CREF/GAPDH counter-screens; HeLa PEG-Prom luciferase reporter, overnight, run 1, dose range 1, at 100 µM (top of the series) unless noted

Chain of PEG-3 (Q6IN02 whole entry, looked up): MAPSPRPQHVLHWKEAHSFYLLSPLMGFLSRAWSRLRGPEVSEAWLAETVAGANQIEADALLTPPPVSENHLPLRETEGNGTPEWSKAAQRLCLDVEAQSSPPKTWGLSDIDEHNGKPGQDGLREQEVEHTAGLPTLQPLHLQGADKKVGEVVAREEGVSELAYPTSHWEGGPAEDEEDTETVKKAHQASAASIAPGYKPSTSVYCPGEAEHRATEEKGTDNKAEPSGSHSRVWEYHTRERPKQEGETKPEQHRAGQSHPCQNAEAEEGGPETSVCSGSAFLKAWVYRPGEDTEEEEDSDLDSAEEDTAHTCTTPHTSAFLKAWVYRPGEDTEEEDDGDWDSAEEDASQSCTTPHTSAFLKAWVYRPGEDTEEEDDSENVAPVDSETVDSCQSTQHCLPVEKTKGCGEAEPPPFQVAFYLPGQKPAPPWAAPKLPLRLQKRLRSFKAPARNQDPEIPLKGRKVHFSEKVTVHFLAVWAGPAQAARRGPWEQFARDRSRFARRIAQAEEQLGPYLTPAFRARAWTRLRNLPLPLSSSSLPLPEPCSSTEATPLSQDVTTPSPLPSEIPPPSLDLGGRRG

| SMILES | inhibition |
| --- | --- |
| CC1(C(=O)NCc2cccc3ccccc23)CCN1C(=O)Cc1ccc(-c2ccccc2)cc1 (stereo unspecified) | 52.6% |
| O=[N+]([O-])c1ccc(-c2nc(Nc3cccc(O)c3)c3ccccc3n2)cc1 | 99.4% |
| CN(C)CCNc1ncnc2c1sc1nc(N3CCCC3)c3c(c12)CC(C)(C)OC3 | 99.7% |
| CC(C)NC(=O)NC(=O)COC(=O)c1c2c(nc3ccccc13)CCC2 | 101% |
| CCC(=O)NC(c1cccs1)c1cc([N+](=O)[O-])c2cccnc2c1O (stereo unspecified) | 100% |
| N=c1n(CCN2CCCC2)c2ccccc2n1CC(O)c1ccc(Cl)c(Cl)c1 (stereo unspecified) | 99.3% |
| COc1ccccc1CN(C)C(=O)c1cc(-c2cc(OC)c(OC)c(OC)c2)nc2ccccc12 | 83.8% |
| CCN(CCN(C)C)C(=O)C1CCN(S(=O)(=O)c2c(C)noc2/C=C/c2ccccc2F)CC1 | 90.8% |
| CCCCC(=O)NC(c1ccccc1Cl)c1ccc2cccnc2c1O (stereo unspecified) | 70.2% |
| Cc1c(C#N)c(N)nc2c3c(sc12)NC(=O)CC3c1ccc(Cl)cc1 (stereo unspecified) | 98.7% |
| c1cncc(-c2nc(NCC3COc4ccccc4O3)c3ccccc3n2)c1 (stereo unspecified) | 101% |
| CC(C)(C)c1ccc(CN2N=Nc3ccccc3S2(=O)=O)cc1 | 98.8% |
| O=S(=O)(c1cccs1)N1CCN(c2ccnc3cc(Cl)ccc23)CC1 | 83.3% |
| CCc1cccc(CC)c1NC(=S)NCCc1c(C)[nH]c2ccc(C)cc12 | 89.5% |
| CC1CCCCN1CCNC(=O)c1ccc2c(=O)n(Cc3ccc(Cl)cc3)c(=S)[nH]c2c1 (stereo unspecified) | 101% |
| CCCN1CCc2c(sc(NC(=O)c3ccc(S(=O)(=O)N4CCN(C(=O)OCC)CC4)cc3)c2C(N)=O)C1 | 78.5% |

From PubChem BioAssay
